Pf growth 96h = Primary qHTS for delayed death inhibitors of the malarial parasite plastid, 96 hour incubation; P. falciparum luciferase reporter growth, 96 h; Potency, µM (top dose mostly 28.7 µM), without a hit: top-dose activity change, negative = inhibition, actives largely listed as inhibitors; 320,000 tested, 6.9% active; also: % is scaled to controls: 0 for no effect and ±100 for the full control effect
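Two-generation exposure (96 h) targets delayed-death phenotype. Reporter parasites carrying integrated firefly luciferase, in red cells at 2% hematocrit and 0.05% parasitemia final, kept at 37 C, 5% CO2; luminescence loss indicates inhibition.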
Sm TGR block = qHTS Assay for the Inhibitors of Schistosoma Mansoni Peroxiredoxins | Potency, µM (titrated, usually from 114 µM), inactives show at the highest dose activity change, negative = inhibition, hits mostly inhibitors | Schistosoma mansoni thioredoxin glutathione reductase (TGR), Q962Y6 | purified TGR, DTNB reduction, TNB absorbance 405 nm | 360,000 tested, 3% active; also: % is scaled to controls: 0 for no effect and ±100 for the full control effect; nearly all actives have a fitted effect of over 60% in size
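TGR 20 nM + NADPH 100 uM (dispensed conc.), cpd preinc 15 min RT; start with NADPH (500 uM addition) then DTNB (15 mM addition). Kinetic TNB absorbance, 405 nm filter. Four-parameter Hill fit across titration.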
AmpC no deterg = qHTS Inhibitors of AmpC Beta-Lactamase (assay without detergent); Potency, µM (highest dose often 57.1 µM), for the others: top-dose activity change, negative = inhibition, usual class: inhibitors; AmpC nitrocefin hydrolysis, absorbance 480 nm, 0.0001% Triton; 330,000 tested, 0.52% active; P00811;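 also: plate controls were no compound for no effect and no enzyme for full effect; nearly all actives have a fitted effect of over 20% in size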
Target sequence (P00811 whole entry, looked up): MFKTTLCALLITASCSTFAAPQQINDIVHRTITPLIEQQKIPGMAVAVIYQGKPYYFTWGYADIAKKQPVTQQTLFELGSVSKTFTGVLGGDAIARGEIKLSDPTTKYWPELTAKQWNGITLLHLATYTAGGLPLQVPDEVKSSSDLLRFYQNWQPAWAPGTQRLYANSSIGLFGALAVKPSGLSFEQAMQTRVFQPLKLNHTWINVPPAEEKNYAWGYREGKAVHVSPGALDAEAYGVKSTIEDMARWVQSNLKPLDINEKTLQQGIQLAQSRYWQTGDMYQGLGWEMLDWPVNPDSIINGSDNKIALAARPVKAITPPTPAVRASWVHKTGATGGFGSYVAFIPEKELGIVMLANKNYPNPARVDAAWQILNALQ
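20 mM phosphate pH 7.0 + 0.01% (detergent screen) or 0.0001% Triton X-100; 5.3 nM AmpC reagent; cpd preinc 15 min RT; nitrocefin (800 uM stock) to start; A480 q20 s × 4 min; Activity was normalised to no-enzyme and no-compound control wells.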
SARS PLP yeast = qHTS of Yeast-based Assay for SARS-CoV PLP; S. cerevisiae expressing SARS-CoV PLpro, growth rescue; Potency, µM (top dose mostly 32.9 µM), for inactives: at the highest dose activity, positive = growth rescue, most hits filed as activators; 330,000 tested, 0.19% active; calls by dose curve; also: 0% is about no effect; nearly all actives have a fitted effect of over 55% in size
Pf growth 48h = Primary qHTS for delayed death inhibitors of the malarial parasite plastid, 48 hour incubation | P. falciparum luciferase growth in erythrocytes, 48 h | Potency, µM (series often up to 28.7 µM), without a hit: at the top dose activity change, negative = inhibition, hits mostly inhibitors | 310,000 tested, 5.9% active | AID 504832, 2011; also: % is scaled to controls: 0 for no effect and ±100 for the full control effect
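Compounds are pin-transferred into medium, infected erythrocytes (2% hematocrit, 0.1% parasitemia final) are added, and plates sit one parasite generation at 37 C in 5% CO2. Detection reagent is then added and luminescence measured.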
AmpC inh detg = qHTS Inhibitors of AmpC Beta-Lactamase (assay with detergent). 370,000 tested, 0.041% active. AmpC hydrolysis of nitrocefin, absorbance 480 nm, 0.01% Triton. Potency, µM (top dose mostly 114 µM), without a hit: at the top dose activity change, negative = inhibition, most hits filed as inhibitors. P00811. AID 485294, 2010;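 also: 0% = no-compound wells and -100% = no-enzyme wells; nearly all actives have a fitted effect of over 25% in size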
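AmpC (5.3 nM in the dispensed reagent) in 20 mM phosphate pH 7.0 with 0.01% (detergent screen) or 0.0001% Triton X-100 was preincubated with compounds for 15 min at room temperature. Nitrocefin was then added from an 800 uM solution, and hydrolysis was followed at 480 nm.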
* = called active by the depositor; ? = inconclusive; · = no result given; [ ] = another dose, or the depositor's remark. Sampled rows, rich in hits. Any-hit rate of the full collection: about 12%. Unless noted, calls follow the shape of the dose curve; as a rule, active = well fitted curve in the direction sought with a large enough effect; inconclusive = small, poorly fitted or top-dose-only effect, or another doubt; inactive = no such curve, though single readings can be large; an effect the other way counts as inactive or inconclusive. Potency is read from the fitted curve at half-maximal effect.

SMILES	Pf growth 96h	Sm TGR block	AmpC no deterg	SARS PLP yeast	Pf growth 48h	AmpC inh detg
CCN1CCN(C(=O)c2cnn3c(C(F)F)cc(-c4ccc(C)cc4)nc23)CC1	7.4µM*	-1%	87%	2%	?	-1%
CC(C)Oc1ccc(C(=O)Nc2cc(S(=O)(=O)N3CCOCC3)ccc2N2CCOCC2)cc1	?	-5%	191%	-2%	13µM*	?
CC1=CC(C)(C)N2C(=O)C3(C(C#N)=C(N)OC4=C3C(=O)CCC4)c3c(C)c(C)cc1c32 (configuration not stated)	33%	?	39%	-1%	-26%	-12%
Cn1c(=O)n(C)c2cc(NS(=O)(=O)c3ccc(F)cc3)c(NCc3ccccc3)cc21	·	-21%	·	·	·	18%
CNCc1ccccc1Sc1ccc(O)c(O)c1	-27%	22µM*	-34%	-19%	-22%	?
COC(=O)C1=C(c2ccc(OC(F)(F)F)cc2)C[C@@H]2CC[C@H]1N2C(=O)NCCOc1ccc(OC)cc1	5.9µM*	-5%	166%	6%	?	9%
O=C(NC(=S)NNC(=O)c1ccccc1[N+](=O)[O-])c1ccccc1	?	-19%	-18%	16%	?	-3%
Cc1oc2c(cc(NS(=O)(=O)c3ccc(F)cc3)c3ccccc32)c1C(=O)OCc1ccccc1	·	-10%	·	·	·	5%
CC(C)(C)n1nnnc1C(c1cccnc1)N1CCN(C2CCCCC2)CC1 (configuration not stated)	-2%	-17%	-22%	8%	12%	?
Cc1ccc2c(Cl)c(C(=O)N/N=C/c3cccn3C)sc2c1	?	-4%	-11%	-15%	40%	-10%
COCCn1c(=O)[nH]c2cc(C(=O)N3CCN(c4ccc(OC)cc4)CC3)ccc2c1=O	47%	-10%	-4%	2%	-2%	-5%
CN(Cc1ccccc1)c1nc(CN2CCOCC2)nc2scc(-c3ccccc3)c12	?	12%	292%	8%	?	-14%
O=C(Nc1ccc(Oc2cccc(C(F)(F)F)c2)nc1)c1ccco1	13µM*	-16%	-13%	-4%	?	-9%
CC(C)C[C@H]1C(=O)N2CCC[C@H]2[C@]2(O)O[C@](NC(=O)[C@@H]3C=C4c5cccc6[nH]c(Br)c(c56)CC4N(C)C3)(C(C)C)C(=O)N12 (some centres not stated)	4.1µM*	-28%	155%	4%	2.3µM*	?
CN(C)CCN1C(=O)c2ccccc2C1=O	35%	0%	-21%	3%	29%	-3%
COc1ccc(NC(=O)C(C)n2nc(C)c3c(C)n(-c4ccccc4)nc3c2=O)cc1Cl (configuration not stated)	·	2%	·	·	·	25%
CCOc1ccc(-n2c(C)cc(/C=N/NC(=O)C(N)=O)c2C)cc1	0%	?	3%[2.29 µM]	-2%	-6%	-11%
N#Cc1cnc(Sc2ccccc2)nc1	0.033µM*	7%	-13%	1%	?	1%
CC(=O)c1ccc(N2CCN(C(=O)CCS(=O)(=O)c3ccc(C)cc3)CC2)cc1	3%	-8%	4%	-2%	?	3%
Cc1cc(C)nc(NS(=O)(=O)c2ccc(NC(=S)NC(=O)C(C)(C)C)cc2)n1	0%	?	-33%	4%	·	1%
CCOc1ccc2nc(SCC(=O)Nc3ccc4c(c3)OCCO4)[nH]c2c1	·	7%	-24%	-2%	3%	-8%
C=CCn1c(=NC(=O)C2COc3ccccc3O2)sc2cccc(OC)c21 (configuration not stated)	1.2µM*	?	-23%	-1%	7.4µM*	5%
O=[N+]([O-])c1cc(C=Nc2cccc3c(O)cccc23)ccc1Cl	-28%	40µM*	-34%	-6%	21%	-6%
CC(=O)c1c(C)[nH]c(C(=O)Nc2cc(S(=O)(=O)N3CCCCC3)ccc2C)c1C	13µM*	6%	?	-1%	13µM*	?
CCOC(=O)N1CCN(c2nc3ccccn3c(=O)c2C=O)CC1	0.83µM*	-8%	9%	0%	0.29µM*	-6%
SMILES	Pf growth 96h	Sm TGR block	AmpC no deterg	SARS PLP yeast	Pf growth 48h	AmpC inh detg
C[C@@H]1CC[C@H]2[C@@H](C)C(=O)O[C@@H]3OC4(C)CC[C@@H]1C32OO4 (some centres not stated)	0.0027µM*	·	·	·	0.0034µM*	·
COc1ccc(C(CC(=O)N2CCN(c3ccccc3)CC2)c2c(OC)cc(OC)c3c(-c4ccccc4)cc(=O)oc23)cc1 (configuration not stated)	?	-28%	-40%	1%	?	-6%
CCN(CC1CCCO1)C(=O)CCc1nnc(Cc2ccc3c(c2)OCO3)o1 (configuration not stated)	?	28µM*	11%	0%	-9%	7%
CCOC(=O)c1ccc(NC2c3ccccc3C(=O)N2c2ccccn2)cc1 (configuration not stated)	10µM*	6%	-18%	0%	·	-7%
CCC(=O)N1CCN(c2ccccc2NC(=O)COc2ccc(C(C)C)cc2)CC1	?	0%	132%	-11%	10µM*	6%
CC(=O)c1c(C)n([O-])c2cc(C)ccc2[n+]1=O	49%	1%	-13%	-8%	9%	?
COc1ccc(OC(=O)c2ccc(Cl)cc2)c(C(C)=O)c1	37%	4%	-12%	-3%	147%	-8%
CC(=O)N1CCN(C(=O)CCc2cc(C(C)(C)C)c(O)c(C(C)(C)C)c2)CC1	13µM*	2%	-24%	1%	?	4%
O=S(=O)(c1cccc(S(=O)(=O)N2CCOCC2)c1)N1CCCCC1	38%	5%	6%	?	·	?
O=C1C2C3CC(C(Br)C3Br)C2C(=O)N1c1ccccn1 (configuration not stated)	32%	7%	-6%	-2%	?	-3%
COCCCC1CCN(C(=O)C2CCC(=O)N(CC3CCCCC3)C2)CC1 (configuration not stated)	1.5µM*	-2%	99%	4%	2%	-13%
O=C1CC(Sc2cccs2)C(=O)N1c1ccccc1 (configuration not stated)	0%	6.3µM*	-20%	-6%	-19%	-8%
Cc1cc(NC(=O)CCC(=O)N(c2ccccc2C)C(C(=O)NC2CCCC2)c2ccccc2)no1 (configuration not stated)	-68%	-1%	-2%	-2%	?	-1%
COc1ccc(Nc2nc(OC)nc(N3CCN(c4ccc(OC)cc4)CC3)n2)cc1	?	-23%	-14%	2%	9.3µM*	1%
COc1ccc(N(CCCN2C(=O)c3cccc4cccc(c34)C2=O)C(=O)c2cccc(OC)c2)cc1	?	-5%	10%	-12%	?	0%
COc1ccc(S(=O)(=O)N(CC(=O)NCc2ccc(C)cc2)c2ccc(Cl)cc2)cc1	·	0%	·	·	·	9%
Cc1c(O)ccc(C(=O)CN2CCN(c3ccccc3)CC2)c1O	?	22µM*	-26%	14%	-19%	?
COc1cccc(CN(C)C(=O)c2cccc(OC3CCN(C4CCCC4)CC3)c2)c1	39%	-27%	28%	-1%	?	-9%
